A selection: hits, their analogues and other compounds. The true share with any hit is near 18%.
TDP1 cell CPT: growth inhibition of DT40 Tdp1-/-;hTDP1 cells with camptothecin (screen for TDP1 inhibitors) | Potency, µM (doses to about 46.2 µM), actives largely listed as inhibitors | AID 686979 | actives 12% (n = 420,000) | chicken DT40 Tdp1-/-;hTDP1 cells + 20 nM CPT, ATP luminescence, 48 h; note: nearly all actives have a fitted effect of over 55% in size
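Cell growth measured by CellTiter-Glo luminescence after a minimum 48 h, 37 C compound exposure with 20 nM CPT in Tdp1-knockout DT40 cells stably expressing hTDP1, seeded 400/well; qHTS titration format.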
DT40 TDP1 no CPT: qHTS for Inhibitors of human tyrosyl-DNA phosphodiesterase 1 (TDP1): qHTS in cells in absence of CPT | DT40 Tdp1-/- hTDP1 cells, no CPT, ATP luminescence, 48 h | Potency, µM (titrated, usually from 46.2 µM), actives largely listed as inhibitors | actives 15% (n = 420,000); note: nearly all actives have a fitted effect of over 55% in size
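Readout: luminescence from CellTiter-Glo after 30 min in the dark at RT. Cells: DT40 Tdp1-/- with stable hTDP1, 400/well. Exposure: compounds alone, ≥48 hr, 37 °C.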
Six1-Eya2 blk: inhibitors of human Six1/Eya2 interaction; activity change, % (test concentration not listed); AID 651725; actives 0.56% (n = 360,000); AlphaScreen GST-Six1/His-Eya2 binding, biochemical; active compounds read low; in the data active = activity change below about -65%; inconclusive = mostly about -30% to -63%
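Compounds are tested against tagged Six1 and Eya2 proteins bridged by glutathione donor and nickel acceptor beads; after a one-hour incubation at 37 °C without light, AlphaScreen emission is recorded.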
IL-1B inflam inh: blocks inflammasome-driven IL-1 beta release. THP-1 LPS/ATP IL-1B secretion, AlphaLISA, 16 h; active compounds read low. activity change, % at 57.5 µM. actives 4.7% (n = 360,000). AID 743279; in the data active = activity change below about -50%; inconclusive = mostly about -30% to -49%
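THP-1 cells pretreated 1 hr with compounds (up to 57.5 uM final), then stimulated with LPS (250 ng/mL final) plus ATP (1.25 mM final); secreted IL-1B measured by AlphaLISA after 16 hr, decreased signal indicating inhibition.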
TDP1 block: blocks human tyrosyl-DNA phosphodiesterase 1. Q9NUW8. recombinant TDP1, AlphaScreen DNA substrate cleavage. Potency, µM (titrated, usually from 130 µM), most hits filed as inhibitors. actives 0.28% (n = 350,000). AID 485290; note: nearly all actives have a fitted effect of over 40% in size
Target sequence (Q9NUW8 whole entry, looked up): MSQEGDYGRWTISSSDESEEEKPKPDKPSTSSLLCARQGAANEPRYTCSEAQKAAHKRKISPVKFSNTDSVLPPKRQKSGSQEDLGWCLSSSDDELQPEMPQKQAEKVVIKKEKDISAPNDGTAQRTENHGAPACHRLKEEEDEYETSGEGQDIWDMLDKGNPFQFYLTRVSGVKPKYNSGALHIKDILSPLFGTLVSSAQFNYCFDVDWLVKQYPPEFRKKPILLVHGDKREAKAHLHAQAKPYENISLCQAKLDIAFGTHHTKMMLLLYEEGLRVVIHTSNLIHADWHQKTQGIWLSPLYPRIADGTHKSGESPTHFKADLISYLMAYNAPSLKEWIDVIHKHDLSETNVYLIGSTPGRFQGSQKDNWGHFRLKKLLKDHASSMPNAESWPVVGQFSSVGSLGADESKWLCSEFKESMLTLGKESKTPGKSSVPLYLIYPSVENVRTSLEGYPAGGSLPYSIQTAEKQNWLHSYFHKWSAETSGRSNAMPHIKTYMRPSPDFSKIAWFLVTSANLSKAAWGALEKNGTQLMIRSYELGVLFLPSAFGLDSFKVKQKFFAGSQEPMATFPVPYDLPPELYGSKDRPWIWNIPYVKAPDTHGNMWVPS
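Signal: AlphaScreen proximity between streptavidin donor and anti-FITC acceptor beads on intact substrate. Reaction: Tdp1 1 nM, substrate 15 nM final, 5 min RT after 15 min compound preincubation.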
CtBP-E1A blk: blocks the CtBP interaction with E1A. AlphaScreen GST-E1A/His-CtBP binding, 1536-well; active compounds read low. activity change, % (no concentration beside the values). actives 0.49% (n = 340,000). AID 651724; in the data active = activity change below about -65%; inconclusive = mostly about -30% to -63%
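Homogeneous bead-based format: GST-tagged E1A captured on glutathione donor beads, His-tagged CtBP on nickel acceptor beads; compounds precede bead addition by 2 h at 37 °C.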
Hits are given with their value; – = inactive; ? = inconclusive; · = not tested or not shown; [ ] = dose if it differs, or a comment. Unless noted, calls come from the whole dose curve; as a rule, active = well fitted curve in the direction sought with a large enough effect; inconclusive = small, poorly fitted or top-dose-only effect, or another doubt; inactive = no such curve, though single readings can be large; an effect the other way counts as inactive or inconclusive.

SMILES	TDP1 cell CPT	DT40 TDP1 no CPT	Six1-Eya2 blk	IL-1B inflam inh	TDP1 block	CtBP-E1A blk
COc1ccc(OC)c(NC(=O)c2cc3n(n2)C(C(F)(F)F)CC(c2ccc4c(c2)OCO4)N3)c1 (configuration not stated)	?	?	–	-61.2	–	–
CC(C)c1nc2ccccc2n1CC(O)COC1CCCCC1 (configuration not stated)	?	16.4µM	–	–	–	–
O=S(=O)(c1cnc[nH]1)N1CCc2ccccc21	?	23.1µM	–	–	–	–
CSCCC(NS(=O)(=O)c1ccc(Cl)cc1)C(=O)OCC(=O)N1CCOCC1 (configuration not stated)	–	–	–	–	–	–
CCCCSc1nnc(-c2c[nH]c3ccccc23)n1C	?	?	–	–	–	–
COC(=O)c1sccc1NC(=O)Cc1ccc(OC)c(OC)c1	–	–	–	–	–	–
Fc1ccc2cnc(-c3ccccc3)c(-c3cccc(C(F)(F)F)c3)c2c1	16.4µM	18.4µM	–	–	·	–
O=[N+]([O-])c1cccc2c1ccc1ncccc12	–	–	–	–	·	–
O=C(NCCCN1CCN(c2ccccc2F)CC1)C1CC(=O)N(C2CCCC2)C1 (configuration not stated)	–	–	–	–	–	–
CCN(CC)c1c([N+](=O)[O-])c(=O)n(CC)c2ccccc12	?	20.6µM	–	–	·	·
CCOC(=O)CSc1nc2ccc(NC(=O)CSc3nnnn3Cc3ccccc3)cc2s1	–	–	–	–	–	–
O=C(C1CCN(C2CC(=O)N(c3cccc(Cl)c3)C2=O)CC1)N1CCCC1 (configuration not stated)	16µM	?	–	–	–	–
COc1ccc(NC(=O)CC#N)cc1OC	–	–	–	–	–	–
COCCCN1CC(=O)N2C(c3cccc(OC)c3)c3[nH]c4ccccc4c3C[C@H]2C1=O (some centres not stated)	–	–	–	–	·	–
CCCCN(C(=O)c1ccc([N+](=O)[O-])o1)c1c(N)n(CCCC)c(=O)[nH]c1=O	?	–	–	–	–[0.505 µM]	–
C=CCn1c(=NC(=O)CN2C(=O)CCC2=O)sc2cccc(OC)c21	?	?	–	–	–	–
COc1ccc(/C=N/NC(=O)c2nc(-c3ccccc3)cc(-c3ccccc3)n2)cc1	?	26µM	–	-80	–	–
CCOc1ccc(C(=O)N2CCN(Cc3ccccc3)CC2)cc1OCC	–	–	–	–	·	–
O=C(Nc1cccc(S(=O)(=O)N2CCOCC2)c1)C1CCCC1	–	–	–	–	–	·
Cc1ccc(-n2ncc(C(=O)NC3CCCC3)c2C2CCN(C(=O)OC(C)(C)C)CC2)c(C)c1	?	?	·	·	–	·
CCn1nc(C)c(/C=N/NC(=O)c2ccc3c(c2)c(C)c(C)n3Cc2ccccc2)c1C	10µM	10µM	–	–	–	–
O=C(c1cc([N+](=O)[O-])ccc1Cl)N1c2ccccc2Sc2ccccc21	?	15µM	?	?	–	–
O=C(Cn1ccc2ccccc2c1=O)NCCC(=O)N1CCN(c2ccccc2)CC1	–	–	–	–	–	–
COc1ccccc1COC(=O)N/C=C/c1ccco1	–	–	–	–	–	–
COc1ccc(NC(=O)NC23CC4CC(CC(C4)C2)C3)cc1OC	–	?	–	–	–	–
SMILES	TDP1 cell CPT	DT40 TDP1 no CPT	Six1-Eya2 blk	IL-1B inflam inh	TDP1 block	CtBP-E1A blk
O=C(NC(=S)Nc1ccc2[nH]c(=O)[nH]c2c1)c1cccc(F)c1	–	–	–	–	–	–
COC(=O)c1cc(N=Nc2sc(N)nc2C)cc(C(=O)OC)c1	?	13µM	–	–	·	·
Cc1cccc(-n2c(C)nc3cc(C(=O)NC4CCCCCC4)ccc32)c1	13µM	23.1µM	·	·	–	·
Cc1ccccc1-c1nnc(SCCC(=O)N2CCOCC2)o1	–	–	–	–	–	–
CC(Oc1ccc(Cl)cc1Cl)C(=O)NC(=S)N1CCc2ccccc21 (configuration not stated)	?	?	–	–	–	–
Cc1nc(SCC(=O)N2CCCCCC2)c2c(=O)n(C)c(=O)n(CC(C)C)c2n1	?	13µM	–	–	·	–
O=c1c2[nH]c3cccc(Cl)c3c2ncn1CC1CCCO1 (configuration not stated)	–	–	–	–	·	–
COc1cc(NS(=O)(=O)c2c(C)oc3c(F)c(F)c(F)c(F)c23)cc(OC)c1OC	23µM	18µM	–	–	–	–
Cc1ccc(-c2cc(C(=O)Nc3ccc(S(=O)(=O)N4CC(C)OC(C)C4)cc3)[nH]n2)c(O)c1 (configuration not stated)	16µM	?	–	–	–	–
COc1ccc(OC)c(S(=O)(=O)n2cnc3ccccc32)c1	?	16µM	–	–	·	–
Cc1ccc(-c2csc(NC(=O)C3=COCCO3)n2)cc1	?	?	–	–	–	–
COc1ccc(-n2c(C)nc3sc4c(c3c2=O)CCCC4)cc1	·	·	·	·	–	·
O=C(O)/C=C/C(=O)Nc1cccc(C(F)(F)F)c1	–	–	–	–	–	–
O=C(Nc1ccc(N2CCN(C(=O)c3ccco3)CC2)c(Cl)c1)c1c(F)c(F)c(F)c(F)c1F	15µM	18µM	–	-90	–	–
CC(C)CNC(=O)C1(C)CCCN1C(=O)c1csnn1 (configuration not stated)	–	–	–	–	·	–
COC(=O)c1ccc(C2C(Oc3ccccc3)C(=O)N2CCc2ccc(F)cc2)cc1 (configuration not stated)	?	?	–	–	–	–
CCN(c1ccccc1)S(=O)(=O)c1cccc(C(=O)Nc2cccc(C)n2)c1	23µM	21µM	–	–	·	–
CC(/C=C/C=C(C)/C=C/C(=O)O)=C\C=C\C=C(C)\C=C\C=C(C)\C=C\C(=O)O	·	·	·	·	2.82µM	·
COc1ccc(Cl)cc1Nc1nc(N)c2ccccc2n1	?	?	–	-89	·	–

Screening results (PubChem)
